# Compounds without any hit were thinned out: in the full panel of roughly 83,000, 20% have a hit.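 Plates (96-well) were seeded with cells, treated with compound at one concentration, and incubated for 48 hours before percent growth was determined.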 Unmarked numbers belong to inactive results. Calls of active or inactive are those of the source. How the source made its calls: active means growth percent below 10; inactive means the rest.
# Experiments:
# Test in all cases: NCI-60 one-dose screen, 48 h (100 = growth as untreated, 0 = no growth, -100 = all killed)
# DU-145 prostate = conditions: 10 µM unless noted
# K-562 leukemia = conditions: 10 µM unless noted
# MALME-3M melanoma = conditions: 10 µM unless noted
# MDA-MB-231 breast = conditions: 10 µM unless noted
# RXF 393 renal = conditions: 10 µM unless noted
# SF-268 CNS = conditions: 10 µM unless noted
# SF-295 CNS = conditions: 10 µM unless noted
# SF-539 CNS = conditions: 10 µM unless noted
# UACC-257 melanoma = conditions: 10 µM
# M14 melanoma = conditions: 10 µM unless noted
# HCT-15 colon = conditions: 10 µM unless noted
# HT29 colon = conditions: 10 µM unless noted
# SNB-19 CNS = conditions: 10 µM unless noted
# U251 CNS = conditions: 10 µM unless noted
# PC-3 prostate = conditions: 10 µM unless noted
# SK-MEL-5 melanoma = conditions: 10 µM unless noted
# UACC-62 melanoma = conditions: 10 µM unless noted
# LOX IMVI melanoma = conditions: 10 µM unless noted
# SK-MEL-28 melanoma = conditions: 10 µM unless noted
# SNB-75 CNS = conditions: 10 µM unless noted
Compound,growth (DU-145 prostate),growth (K-562 leukemia),growth (MALME-3M melanoma),growth (MDA-MB-231 breast) [%],growth (RXF 393 renal),growth (SF-268 CNS),growth (SF-295 CNS),growth (SF-539 CNS),growth (UACC-257 melanoma),growth (M14 melanoma),growth (HCT-15 colon) [%],growth (HT29 colon),growth (SNB-19 CNS),growth (U251 CNS),growth (PC-3 prostate),growth (SK-MEL-5 melanoma),growth (UACC-62 melanoma),growth (LOX IMVI melanoma),growth (SK-MEL-28 melanoma) [%],growth (SNB-75 CNS)
Nc1ccc(-c2nnc(SCc3ccc(O)c4ncccc34)o2)cc1,9.69% (active),3.52% (active),-2.77% (active),33.8,-14.8% (active),1.12% (active),-21.6% (active),-14.1% (active),-20.4% (active),-38.8% (active),10.2,8.36% (active),8.55% (active),-6.47% (active),0.0718% (active),-20.5% (active),-54.4% (active),0.185% (active),10.6,
O=C(CSc1ccc(-c2nc3ccccc3[nH]2)cn1)N1CCN(c2ccccc2F)CC1,90.7%,41.9%,90.8%,100,90.7%,87.7%,61.4%,92.1%,56.2%,59.8%,72.4,94.1%,89.8%,90.5%,57.7%,-32.7% (active),52.4%,85.3%,87.8,
CCOC(=O)C1=C(C)Nc2nnc(Nc3ccccc3)n2C1c1ccccc1 (stereo unspecified),81.6%,57%,75.3%,65.7,80%,81.9%,96.6%,-3.55% (active),97%,100%,58.1,79.4%,81.6%,45.4%,73.5%,,75.3%,59.2%,89.9,70.5%
O=S(=O)(Nc1cc(Cl)cc(Cl)c1)c1ccc(-c2cnc(C3CC3)o2)cc1,22.3%,14.4%,60.4%,47.5,8.4% (active),66.6%,17.4%,13.7%,75.1%,19.9%,30.9,12.1%,42.9%,37.4%,27%,,39.1%,44.8%,69.9,-1.98% (active)
Oc1ccc(CSc2nnc(-c3ccccc3)o2)c2cccnc12,30%,10.4%,36.1%,47,24.5%,21.8%,2.18% (active),13.2%,6.39% (active),15.5%,10.6,88.8%,17%,10.9%,21.8%,6.95% (active),5.32% (active),5.66% (active),21.7,
N/C(=N\c1nc2ccc([N+](=O)[O-])cc2s1)C(Cl)(Cl)Cl,1.66% (active),81.2%,77.4%,63.1,44.3%,71.3%,19.6%,63.5%,85.1%,85.5%,70.8,30.7%,61.2%,43.9%,49.1%,83.8%,54.7%,76%,72.2,
Oc1ccc(CSc2nnc(-c3ccc(Oc4ccccc4)cc3)n2-c2ccccc2)c2cccnc12,26.5%,15.3%,11.9%,35.8,21.5%,22.3%,0.102% (active),2.32% (active),0.403% (active),-4.33% (active),10.8,44.8%,13.8%,11.9%,17.3%,-24.1% (active),-25.4% (active),4.48% (active),14.6,
Oc1ccc(CSc2nnc(-c3ccncc3)o2)c2cccnc12,26%,14.7%,2.27% (active),24.5,7.2% (active),26.3%,3.07% (active),18%,-2.73% (active),25.4%,23,20.7%,17.6%,15.8%,12.7%,-51.3% (active),18.2%,21.4%,39.7,
Oc1ccc(CSc2nnc(-c3ccc(Br)cc3)n2-c2ccccc2)c2cccnc12,39.2%,15.8%,52%,59.2,71.5%,32.7%,6.74% (active),16.8%,25.2%,30.1%,15.7,89.6%,17.8%,7.75% (active),29.5%,12%,0.404% (active),36.2%,40.9,

# From PubChem BioAssay (NCI)
